Results published in the supplement of paper PMC10849652.
Targets with a hit are over-represented here; the source holds about 8,800 in all. About 0.5% of all pairs of compound and target were hits.

How the values were obtained:
Test in all cases: log2 fold change, soluble protein after heating vs DMSO (PISA); higher = thermal stabilisation; K562 lysate, 10 uM; active = over 0.2 and 3.5 SD of the protein, either way, in both replicates (recomputed)
ibrutinib = compound: C=CC(=O)N1CCC[C@@H](n2nc(-c3ccc(Oc4ccccc4)cc3)c3c(N)ncnc32)C1 [ibrutinib]
Summary of the method: (§1)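 Quantification was by TMTpro 16plex LC-MS/MS with equalised channel sums, applied to the supernatant after 21,000xg for 90 min. Samples were crude K562 extract at 1 mg/mL protein in PBS pH 7.4 with 1 mM MgCl2, treated with 10 μM compound for 30 min, heated for 3 min across 48°C-58°C, pooled and brought to 0.5% NP-40 at 4°C. Values are log-two fold changes in thermal stability relative to solvent controls, from duplicates.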

[1] = compound: CC(=O)c1cnc2ccc(-c3cc(Cl)c(O)c(Cl)c3)nc2c1N[C@H]1CC[C@H](CN(C)C)CC1
Summary of the method: as §1

ralimetinib = compound: CC(C)(C)Cn1c(N)nc2ccc(-c3[nH]c(C(C)(C)C)nc3-c3ccc(F)cc3)nc21 [ralimetinib]
Summary of the method: as §1

[2] = compound: CC(C)(O)CC(=O)NCCn1ccc2ncnc(Nc3ccc(Oc4cccc(C(F)(F)F)c4)c(Cl)c3)c21
Summary of the method: as §1

[3] = compound: CC(C)C1=C2N=C(C=C(N2N=C1)NCC3=CC=CC=C3)NCCCCCCN
Summary of the method: as §1

[4] = compound: CC1=C(C(CC(=O)N1)C2=CC=C(C=C2)C(F)(F)F)C(=O)NC3=C(C=C4C(=C3)C=NN4)F
Summary of the method: as §1

[5] = compound: CC1=C(C2=C(C=C1)C(=O)C3=CC=CC=C3N2CCCN)C
Summary of the method: as §1

[6] = compound: CC1=C(C=C(C=C1)NC(=O)C2=CC(=CC=C2)C(C)(C)C#N)NC3=CC4=C(C=C3)N=CN(C4=O)C
Summary of the method: as §1

[7] = compound: CC1=C(C=C(C=C1)NC(=O)C2=CC(=CC=C2)N(C)C)NC(=O)C3=CC=C(C=C3)O
Summary of the method: as §1

[8] = compound: CC1=CC=C(C=C1)SC2=C3C=C(SC3=CN=C2)C(=O)N
Summary of the method: as §1

vemurafenib = compound: CCCS(=O)(=O)Nc1ccc(F)c(C(=O)c2c[nH]c3ncc(-c4ccc(Cl)cc4)cc23)c1F [vemurafenib]
Summary of the method: as §1

[9] = compound: CCCS(=O)(=O)Nc1ccc(F)c(C(=O)c2c[nH]c3ncc(Cl)cc23)c1F
Summary of the method: as §1

barasertib = compound: CCN(CCCOc1ccc2c(Nc3cc(CC(=O)Nc4cccc(F)c4)[nH]n3)ncnc2c1)CCOP(=O)(O)O [barasertib]
Summary of the method: as §1

[10] = compound: CC[C@@H]1C(=O)N(C)c2cnc(Nc3ccc(C(=O)NC4CCN(C)CC4)cc3OC)nc2N1C1CCCC1
Summary of the method: as §1

volasertib = compound: CC[C@@H]1C(=O)N(C)c2cnc(Nc3ccc(C(=O)N[C@H]4CC[C@H](N5CCN(CC6CC6)CC5)CC4)cc3OC)nc2N1C(C)C [volasertib]
Summary of the method: as §1

[11] = compound: CCn1c(C(=O)N(C2CC2)C2CC2)cc2c3c(ncn3C)c(Nc3cc(C)n(C)n3)nc21
Summary of the method: as §1

[12] = compound: CCn1cc(-c2ccnc3[nH]c(-c4cccc(CN(C)C)c4)cc23)c(-c2ccc(NC(=O)N(C)C)cc2)n1
Summary of the method: as §1

[13] = compound: CN1CCC(CNc2ccc3ncc(-c4cccc(OC(F)(F)F)c4)n3n2)CC1
Summary of the method: as §1

saracatinib = compound: CN1CCN(CCOc2cc(OC3CCOCC3)c3c(Nc4c(Cl)ccc5c4OCO5)ncnc3c2)CC1 [saracatinib]
Summary of the method: as §1

sotrastaurin = compound: CN1CCN(c2nc(C3=C(c4c[nH]c5ccccc45)C(=O)NC3=O)c3ccccc3n2)CC1 [sotrastaurin]
Summary of the method: as §1

Measured: log2 fold change

TARBP1 (UniProt Q13395)
inactive: ibrutinib -0.021 | [1] 0.036 | ralimetinib 0.162 | [2] 0.03 | [3] -0.051 | [4] -0.027 | [5] -0.077 | [6] 0.002 | [7] 0.035 | [8] -0.036 | vemurafenib 0.019 | [9] -0.004 | barasertib 0.02 | [10] 0.025 | volasertib -0.032 | [11] -0.047 | [12] -0.053 | [13] -0.034 | saracatinib -0.055 | sotrastaurin 0.038

SLC27A2 (UniProt O14975)
Sequence of UniProt O14975 (O14975 whole entry, looked up): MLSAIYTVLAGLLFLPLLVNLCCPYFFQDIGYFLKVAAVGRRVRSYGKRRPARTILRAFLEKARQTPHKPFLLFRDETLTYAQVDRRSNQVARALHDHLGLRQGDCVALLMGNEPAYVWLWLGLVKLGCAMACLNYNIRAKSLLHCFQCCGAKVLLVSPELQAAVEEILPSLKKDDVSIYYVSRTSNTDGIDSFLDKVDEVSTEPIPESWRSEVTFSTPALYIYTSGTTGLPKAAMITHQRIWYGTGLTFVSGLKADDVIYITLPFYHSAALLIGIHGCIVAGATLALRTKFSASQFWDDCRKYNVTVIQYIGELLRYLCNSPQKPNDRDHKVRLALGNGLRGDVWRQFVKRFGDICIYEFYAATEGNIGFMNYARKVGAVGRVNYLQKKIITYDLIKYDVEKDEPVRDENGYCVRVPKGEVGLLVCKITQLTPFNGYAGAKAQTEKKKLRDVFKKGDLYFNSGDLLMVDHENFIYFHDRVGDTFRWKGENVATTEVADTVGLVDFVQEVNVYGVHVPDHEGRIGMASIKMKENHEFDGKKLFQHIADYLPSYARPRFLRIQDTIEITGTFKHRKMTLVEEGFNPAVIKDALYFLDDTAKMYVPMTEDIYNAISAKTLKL
inactive: ibrutinib 0.243 | [1] -0.024 | ralimetinib -0.013 | [2] 0.245 | [3] 0.11 | [4] -0.041 | [5] -0.035 | [6] 0.069 | [7] -0.089 | [8] 0.031 | vemurafenib 0.089 | [9] 0.009 | barasertib 0.029 | [10] -0.033 | volasertib -0.084 | [11] -0.063 | [12] -0.024 | [13] 0.082 | saracatinib -0.021 | sotrastaurin 0.159

SYF2 (UniProt O95926)
Sequence of UniProt O95926 (O95926 whole entry, looked up): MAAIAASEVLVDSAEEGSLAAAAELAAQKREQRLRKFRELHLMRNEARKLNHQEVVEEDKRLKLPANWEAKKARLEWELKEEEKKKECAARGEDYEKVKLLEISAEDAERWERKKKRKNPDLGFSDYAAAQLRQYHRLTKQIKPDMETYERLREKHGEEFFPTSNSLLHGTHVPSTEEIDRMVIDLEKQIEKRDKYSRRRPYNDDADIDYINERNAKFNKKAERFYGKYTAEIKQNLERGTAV
inactive: ibrutinib 0.094 | [1] 0.023 | ralimetinib -0.019 | [2] 0.001 | [3] -0.02 | [4] -0.027 | [5] -0.122 | [6] 0.037 | [7] 0.066 | [8] -0.061 | vemurafenib -0.012 | [9] -0.042 | barasertib -0.039 | [10] 0.096 | volasertib 0.038 | [11] -0.044 | [12] -0.043 | [13] 0.028 | saracatinib 0.015 | sotrastaurin -0.008

STARD3 isoform 3 (UniProt Q14849)
Sequence of UniProt Q14849 (Q14849 whole entry, looked up): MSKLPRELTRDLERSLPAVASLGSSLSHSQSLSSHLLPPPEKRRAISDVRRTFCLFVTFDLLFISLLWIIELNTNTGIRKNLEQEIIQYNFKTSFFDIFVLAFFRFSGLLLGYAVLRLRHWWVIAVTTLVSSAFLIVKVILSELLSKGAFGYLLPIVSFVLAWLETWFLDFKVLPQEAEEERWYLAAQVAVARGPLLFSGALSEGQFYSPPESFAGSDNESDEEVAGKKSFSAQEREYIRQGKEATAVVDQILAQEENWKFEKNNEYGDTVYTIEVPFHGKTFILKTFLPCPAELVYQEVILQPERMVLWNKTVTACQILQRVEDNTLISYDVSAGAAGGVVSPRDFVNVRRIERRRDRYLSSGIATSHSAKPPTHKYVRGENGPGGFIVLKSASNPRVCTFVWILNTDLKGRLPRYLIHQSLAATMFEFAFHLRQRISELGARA
inactive: ibrutinib 0.039 | [1] 0.044 | ralimetinib -0.074 | [2] -0.018 | [3] 0.011 | [4] 0.033 | [5] -0.072 | [6] 0.073 | [7] 0.021 | [8] 0.028 | vemurafenib 0.029 | [9] 0.054 | barasertib 0.051 | [10] 0.289 | volasertib 0.18 | [11] -0.031 | [12] -0.122 | [13] 0.02 | saracatinib -0.091 | sotrastaurin -0.016

SMC4 (UniProt Q9NTJ3)
inactive: ibrutinib -0.002 | [1] -0.005 | ralimetinib -0.015 | [2] -0.012 | [3] -0.009 | [4] -0.006 | [5] 0.002 | [6] -0.016 | [7] 0.023 | [8] 0.013 | vemurafenib 0.002 | [9] 0.001 | barasertib 0.022 | [10] -0.059 | volasertib -0.041 | [11] 0.006 | [12] 0.053 | [13] -0.118 | saracatinib 0.015 | sotrastaurin 0.012

STK24 (UniProt B4DR80)
inactive: ibrutinib 0.024 | ralimetinib 0.005 | [2] 0.024 | [3] 0.001 | [4] -0.019 | [5] -0.019 | [6] -0.018 | [7] -0.019 | [8] -0.018 | vemurafenib 0.009 | [9] 0.005 | barasertib 0 | [10] -0.03 | volasertib -0.017 | [11] 0.005 | [12] 0.02 | [13] -0.007 | saracatinib 0.005 | sotrastaurin 0.046
active: [1] 0.218

SVIP (UniProt Q8NHG7)
Sequence of UniProt Q8NHG7 (Q8NHG7 whole entry, looked up): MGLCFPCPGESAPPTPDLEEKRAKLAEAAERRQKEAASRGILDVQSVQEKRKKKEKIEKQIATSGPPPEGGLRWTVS
inactive: ibrutinib 0.088 | [1] -0.031 | ralimetinib 0.01 | [2] -0.062 | [3] -0.017 | [4] -0.029 | [5] -0.014 | [6] 0.075 | [7] 0.017 | [8] -0.019 | vemurafenib -0.014 | [9] 0.014 | barasertib 0.051 | [10] 0.079 | volasertib 0.095 | [11] -0.11 | [12] 0.033 | [13] 0.005 | saracatinib 0 | sotrastaurin -0.086

SMG7 (UniProt Q92540)
Sequence of UniProt Q92540 (Q92540 whole entry, looked up): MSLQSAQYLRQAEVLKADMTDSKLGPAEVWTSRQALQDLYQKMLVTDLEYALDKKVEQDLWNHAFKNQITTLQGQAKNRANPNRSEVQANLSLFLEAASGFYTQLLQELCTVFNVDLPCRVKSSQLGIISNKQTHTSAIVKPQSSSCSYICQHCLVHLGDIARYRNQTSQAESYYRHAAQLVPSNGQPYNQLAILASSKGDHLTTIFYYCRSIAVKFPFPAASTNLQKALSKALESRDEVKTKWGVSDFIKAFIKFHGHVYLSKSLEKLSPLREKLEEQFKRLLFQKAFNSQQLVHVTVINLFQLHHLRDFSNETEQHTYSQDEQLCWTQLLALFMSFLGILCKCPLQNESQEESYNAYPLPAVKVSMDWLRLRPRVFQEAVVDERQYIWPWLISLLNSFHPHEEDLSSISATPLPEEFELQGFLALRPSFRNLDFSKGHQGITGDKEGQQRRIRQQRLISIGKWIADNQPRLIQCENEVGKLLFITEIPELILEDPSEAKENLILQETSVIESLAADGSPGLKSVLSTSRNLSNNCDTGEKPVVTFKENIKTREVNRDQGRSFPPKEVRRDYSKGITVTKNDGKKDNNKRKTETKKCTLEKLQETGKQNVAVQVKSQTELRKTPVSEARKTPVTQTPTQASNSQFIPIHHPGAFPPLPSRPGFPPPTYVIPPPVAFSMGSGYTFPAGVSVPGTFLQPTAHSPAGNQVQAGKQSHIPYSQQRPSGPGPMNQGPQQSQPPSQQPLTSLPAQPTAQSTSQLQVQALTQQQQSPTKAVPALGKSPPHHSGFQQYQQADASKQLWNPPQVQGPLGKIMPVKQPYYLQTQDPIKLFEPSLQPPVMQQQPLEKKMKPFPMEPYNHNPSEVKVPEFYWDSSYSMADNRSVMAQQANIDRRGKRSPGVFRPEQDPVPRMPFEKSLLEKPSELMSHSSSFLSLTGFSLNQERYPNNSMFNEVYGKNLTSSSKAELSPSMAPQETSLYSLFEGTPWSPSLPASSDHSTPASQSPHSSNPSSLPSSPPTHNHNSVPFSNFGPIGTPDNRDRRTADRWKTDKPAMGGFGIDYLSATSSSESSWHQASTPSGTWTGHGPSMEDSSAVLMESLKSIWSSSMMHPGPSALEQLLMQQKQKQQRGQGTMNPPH
inactive: ibrutinib 0.019 | [1] 0.041 | ralimetinib -0.036 | [2] -0.13 | [3] 0.066 | [4] -0.02 | [5] -0.01 | [6] -0.281 | [7] 0.047 | [8] 0.03 | vemurafenib 0.073 | [9] 0.011 | barasertib 0.098 | [10] 0.071 | volasertib -0.044 | [11] 0.074 | [12] -0.038 | [13] -0.014 | saracatinib 0.045 | sotrastaurin -0.02

SLC27A4 (UniProt Q6P1M0)
Sequence of UniProt Q6P1M0 (Q6P1M0 whole entry, looked up): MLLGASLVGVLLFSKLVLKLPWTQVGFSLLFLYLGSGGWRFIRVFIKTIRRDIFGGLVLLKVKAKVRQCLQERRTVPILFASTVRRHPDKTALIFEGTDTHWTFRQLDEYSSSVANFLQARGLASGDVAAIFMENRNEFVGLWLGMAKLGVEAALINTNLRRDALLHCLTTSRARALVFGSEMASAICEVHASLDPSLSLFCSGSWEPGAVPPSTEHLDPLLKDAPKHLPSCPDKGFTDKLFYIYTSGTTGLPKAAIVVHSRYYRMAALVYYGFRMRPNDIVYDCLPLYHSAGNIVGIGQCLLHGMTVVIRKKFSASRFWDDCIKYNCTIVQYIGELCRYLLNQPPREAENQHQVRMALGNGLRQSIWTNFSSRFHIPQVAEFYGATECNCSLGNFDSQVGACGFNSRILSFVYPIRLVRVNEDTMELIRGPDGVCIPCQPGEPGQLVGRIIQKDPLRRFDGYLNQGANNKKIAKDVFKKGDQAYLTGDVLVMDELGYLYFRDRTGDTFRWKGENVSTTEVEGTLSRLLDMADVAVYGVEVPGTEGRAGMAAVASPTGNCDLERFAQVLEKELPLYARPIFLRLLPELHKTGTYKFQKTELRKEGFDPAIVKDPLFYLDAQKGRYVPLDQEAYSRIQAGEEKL
inactive: ibrutinib -0.004 | [1] 0.029 | ralimetinib 0.009 | [2] -0.027 | [3] 0.049 | [4] 0.077 | [5] -0.042 | [6] -0.051 | [7] 0.028 | [8] 0.003 | vemurafenib -0.042 | [9] 0.127 | barasertib -0.015 | [10] -0.028 | volasertib -0.106 | [11] 0 | [12] -0.066 | [13] -0.008 | saracatinib -0.023 | sotrastaurin 0.083

SF3B6 (UniProt Q9Y3B4)
Sequence of UniProt Q9Y3B4 (Q9Y3B4 whole entry, looked up): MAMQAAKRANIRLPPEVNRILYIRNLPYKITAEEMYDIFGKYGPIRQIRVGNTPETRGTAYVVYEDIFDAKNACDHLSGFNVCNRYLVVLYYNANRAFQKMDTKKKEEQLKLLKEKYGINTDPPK
inactive: ibrutinib 0.036 | [1] 0.004 | ralimetinib -0.001 | [2] -0.017 | [3] -0.002 | [4] 0.043 | [5] 0.003 | [6] 0.002 | [7] 0.024 | [8] -0.007 | vemurafenib -0.006 | [9] -0.003 | barasertib -0.026 | [10] 0.027 | volasertib 0.014 | [11] -0.003 | [12] 0.061 | [13] -0.013 | saracatinib 0.028 | sotrastaurin 0.018

SYNE2 isoform 2 (UniProt Q8WXH0)
inactive: ibrutinib 0 | [1] -0.003 | ralimetinib 0.018 | [2] -0.076 | [3] -0.106 | [4] -0.153 | [5] -0.047 | [6] 0.04 | [7] -0.005 | [8] 0.006 | vemurafenib 0.009 | [9] 0.005 | barasertib 0.085 | [10] 0.004 | volasertib 0.065 | [11] -0.042 | [13] 0.371 | saracatinib -0.054 | sotrastaurin 0.035
active: [12] -0.966

SLC29A2 (UniProt Q14542)
Sequence of UniProt Q14542 (Q14542 whole entry, looked up): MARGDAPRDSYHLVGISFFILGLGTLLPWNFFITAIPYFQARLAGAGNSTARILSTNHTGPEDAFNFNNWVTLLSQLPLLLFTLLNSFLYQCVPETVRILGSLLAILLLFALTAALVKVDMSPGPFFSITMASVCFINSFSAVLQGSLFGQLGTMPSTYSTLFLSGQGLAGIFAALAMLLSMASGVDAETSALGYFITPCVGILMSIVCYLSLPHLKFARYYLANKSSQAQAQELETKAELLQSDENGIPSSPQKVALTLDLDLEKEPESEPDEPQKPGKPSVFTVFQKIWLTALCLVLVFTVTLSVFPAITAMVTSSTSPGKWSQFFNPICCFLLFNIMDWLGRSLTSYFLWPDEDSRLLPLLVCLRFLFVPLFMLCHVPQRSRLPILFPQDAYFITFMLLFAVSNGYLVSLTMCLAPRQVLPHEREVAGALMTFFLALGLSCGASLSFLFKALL
inactive: ibrutinib 0.035 | [1] 0.045 | ralimetinib 0.082 | [2] -0.036 | [3] 0.043 | [4] -0.001 | [5] -0.011 | [6] 0.041 | [7] 0.072 | [8] 0.006 | vemurafenib 0.003 | [9] 0.012 | barasertib 0.029 | [10] 0.049 | volasertib -0.041 | [11] -0.079 | [13] 0.206 | saracatinib -0.004 | sotrastaurin 0.013
active: [12] -0.729

SRRT (UniProt Q9BXP5)
inactive: ibrutinib 0.013 | [1] 0 | ralimetinib 0.026 | [2] 0.006 | [3] -0.01 | [4] -0.024 | [5] -0.012 | [6] -0.008 | [7] 0.043 | [8] -0.001 | vemurafenib 0.012 | [9] 0.012 | barasertib -0.008 | [10] -0.039 | volasertib -0.08 | [11] 0.042 | [12] 0.061 | [13] -0.1 | saracatinib -0.016 | sotrastaurin 0.02

SLC11A2 isoform 3 (UniProt P49281)
Sequence of UniProt P49281 (P49281 whole entry, looked up): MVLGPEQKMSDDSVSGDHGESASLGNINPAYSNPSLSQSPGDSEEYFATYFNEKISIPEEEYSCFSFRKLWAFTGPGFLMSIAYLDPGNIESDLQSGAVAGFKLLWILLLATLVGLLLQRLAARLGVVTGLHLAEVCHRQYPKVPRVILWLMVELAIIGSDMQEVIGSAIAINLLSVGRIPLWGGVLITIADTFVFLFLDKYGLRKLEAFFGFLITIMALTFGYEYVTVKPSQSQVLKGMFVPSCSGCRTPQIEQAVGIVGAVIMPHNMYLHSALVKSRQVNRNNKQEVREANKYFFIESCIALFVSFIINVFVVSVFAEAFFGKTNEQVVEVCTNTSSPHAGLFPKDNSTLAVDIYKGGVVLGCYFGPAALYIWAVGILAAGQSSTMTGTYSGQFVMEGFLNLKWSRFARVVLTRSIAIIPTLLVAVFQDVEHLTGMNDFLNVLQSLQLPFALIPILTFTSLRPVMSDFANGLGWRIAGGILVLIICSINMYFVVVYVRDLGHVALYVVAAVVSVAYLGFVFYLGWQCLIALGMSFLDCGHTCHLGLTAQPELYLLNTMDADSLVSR
inactive: ibrutinib -0.032 | [1] -0.018 | ralimetinib -0.038 | [2] -0.093 | [3] 0.017 | [4] 0.242 | [5] -0.001 | [6] 0.094 | [7] 0.001 | [8] 0.003 | vemurafenib -0.009 | [9] 0.043 | barasertib 0.019 | [10] 0.073 | volasertib 0.026 | [11] 0.036 | [12] -0.082 | [13] 0.074 | saracatinib 0.028 | sotrastaurin -0.012

SNX6, A0A0A0MRI2
inactive: ibrutinib -0.034 | [1] 0 | ralimetinib -0.005 | [2] -0.03 | [3] -0.011 | [4] -0.032 | [5] -0.001 | [6] 0.018 | [7] 0.039 | [8] -0.004 | vemurafenib 0.005 | [9] 0.025 | barasertib 0.006 | [10] -0.111 | volasertib -0.05 | [11] 0.026 | [12] 0.21 | [13] -0.126 | saracatinib -0.002 | sotrastaurin -0.013

SULT1A1 (UniProt P50225)
Sequence of UniProt P50225 (P50225 whole entry, looked up): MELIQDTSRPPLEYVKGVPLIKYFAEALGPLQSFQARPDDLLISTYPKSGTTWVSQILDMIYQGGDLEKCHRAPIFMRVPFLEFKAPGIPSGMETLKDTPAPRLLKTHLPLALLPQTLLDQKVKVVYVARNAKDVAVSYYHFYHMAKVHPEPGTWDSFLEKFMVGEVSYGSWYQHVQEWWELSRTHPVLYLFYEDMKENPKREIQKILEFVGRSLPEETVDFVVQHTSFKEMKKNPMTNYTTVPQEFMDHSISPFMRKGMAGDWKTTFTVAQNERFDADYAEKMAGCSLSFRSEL
inactive: ibrutinib 0.02 | [1] -0.027 | ralimetinib 0.028 | [2] -0.03 | [3] 0.03 | [4] -0.009 | [5] -0.06 | [6] 0.022 | [7] 0.047 | [8] 0.006 | vemurafenib 0.014 | [9] 0.004 | barasertib -0.017 | [10] 0.032 | volasertib -0.046 | [11] -0.016 | [12] 0.014 | [13] -0.009 | saracatinib 0.037 | sotrastaurin -0.009
